Assay results: paper PMC7862700, “An all-to-all approach to the identification of sequence-specific readers for epigenetic DNA modifications on cytosine”

Experiments:
Experiment in all cases: DAPPL (digital affinity profiling via proximity ligation, sequencing); 10 mM Tris-HCl pH 7.5, 50 mM NaCl, 1 mM DTT, 4% glycerol, room temperature, 30 min; GST-TFs on glutathione beads, 16-mer random dsDNA library, 0.1% formaldehyde crosslink after washing; high values mean tight binding
FLI1 = molecular target: T1, FLI1 (Homo sapiens, UniProt Q01543 1-452); details: protein: recombinant; tags: N-terminal GST; dsDNA, one strand shown
T1 sequence: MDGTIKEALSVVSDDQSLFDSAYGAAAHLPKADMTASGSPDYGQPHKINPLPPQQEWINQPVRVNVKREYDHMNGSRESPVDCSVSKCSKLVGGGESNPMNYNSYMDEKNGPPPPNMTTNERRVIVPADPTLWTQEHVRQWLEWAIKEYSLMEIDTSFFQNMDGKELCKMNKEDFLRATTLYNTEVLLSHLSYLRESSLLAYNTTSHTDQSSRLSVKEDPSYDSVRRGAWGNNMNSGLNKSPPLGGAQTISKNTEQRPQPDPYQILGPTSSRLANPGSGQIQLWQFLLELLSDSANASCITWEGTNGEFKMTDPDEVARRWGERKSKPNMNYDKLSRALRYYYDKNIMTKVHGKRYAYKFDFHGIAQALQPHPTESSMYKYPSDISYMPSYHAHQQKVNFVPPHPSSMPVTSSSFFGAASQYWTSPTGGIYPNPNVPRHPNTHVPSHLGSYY
Summary of the method: (§1)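 Binding signal is defined as a hexamer's read frequency for one factor over its frequency for the tag-only sample. To obtain reads, GST-fused human transcription factors were expressed in yeast, captured on glutathione beads, barcoded with DNA and pooled with that sample. Pools met 200 nmole of a 16-mer random double-stranded DNA library in Tris/NaCl/DTT/glycerol buffer for 30 min at room temperature before washing, 0.1% formaldehyde crosslinking, proximity ligation (BsaI/T4 ligase, 1 h, 37 °C), PCR and Illumina NextSeq500 sequencing.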

ELK1 = molecular target: T2, ELK1 (Homo sapiens, UniProt P19419 1-428); details: protein: recombinant; tags: N-terminal GST; dsDNA, one strand shown
T2 sequence: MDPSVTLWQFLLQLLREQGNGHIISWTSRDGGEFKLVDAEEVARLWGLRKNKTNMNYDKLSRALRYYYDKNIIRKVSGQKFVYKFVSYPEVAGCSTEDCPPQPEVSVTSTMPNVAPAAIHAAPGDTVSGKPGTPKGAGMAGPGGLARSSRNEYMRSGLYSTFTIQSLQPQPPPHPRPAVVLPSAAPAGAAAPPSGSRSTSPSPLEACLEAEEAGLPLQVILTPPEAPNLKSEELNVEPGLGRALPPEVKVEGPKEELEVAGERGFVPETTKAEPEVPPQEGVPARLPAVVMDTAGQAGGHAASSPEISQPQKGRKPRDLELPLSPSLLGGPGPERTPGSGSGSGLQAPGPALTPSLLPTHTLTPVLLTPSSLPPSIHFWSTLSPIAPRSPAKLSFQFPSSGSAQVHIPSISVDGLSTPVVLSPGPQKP
Summary of the method: as §1

GABPA = molecular target: T3, GABPA (Homo sapiens, UniProt Q06546 1-454); details: protein: recombinant; tags: N-terminal GST; dsDNA, one strand shown
T3 sequence: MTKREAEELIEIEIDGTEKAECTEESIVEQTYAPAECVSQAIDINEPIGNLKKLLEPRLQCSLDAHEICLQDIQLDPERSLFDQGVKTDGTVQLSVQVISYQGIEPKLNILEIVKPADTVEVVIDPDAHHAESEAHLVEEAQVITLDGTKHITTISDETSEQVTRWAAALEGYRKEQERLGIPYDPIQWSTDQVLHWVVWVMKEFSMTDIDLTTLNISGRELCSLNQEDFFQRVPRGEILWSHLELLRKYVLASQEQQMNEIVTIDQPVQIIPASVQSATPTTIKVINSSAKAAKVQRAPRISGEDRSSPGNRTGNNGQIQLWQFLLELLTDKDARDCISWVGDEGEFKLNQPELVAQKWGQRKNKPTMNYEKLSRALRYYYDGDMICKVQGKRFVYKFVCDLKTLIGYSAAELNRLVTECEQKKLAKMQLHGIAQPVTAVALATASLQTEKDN
Summary of the method: as §1

ERG = molecular target: T4, ERG (Homo sapiens, UniProt P11308 1-479); details: protein: recombinant; tags: N-terminal GST; dsDNA, one strand shown
T4 sequence: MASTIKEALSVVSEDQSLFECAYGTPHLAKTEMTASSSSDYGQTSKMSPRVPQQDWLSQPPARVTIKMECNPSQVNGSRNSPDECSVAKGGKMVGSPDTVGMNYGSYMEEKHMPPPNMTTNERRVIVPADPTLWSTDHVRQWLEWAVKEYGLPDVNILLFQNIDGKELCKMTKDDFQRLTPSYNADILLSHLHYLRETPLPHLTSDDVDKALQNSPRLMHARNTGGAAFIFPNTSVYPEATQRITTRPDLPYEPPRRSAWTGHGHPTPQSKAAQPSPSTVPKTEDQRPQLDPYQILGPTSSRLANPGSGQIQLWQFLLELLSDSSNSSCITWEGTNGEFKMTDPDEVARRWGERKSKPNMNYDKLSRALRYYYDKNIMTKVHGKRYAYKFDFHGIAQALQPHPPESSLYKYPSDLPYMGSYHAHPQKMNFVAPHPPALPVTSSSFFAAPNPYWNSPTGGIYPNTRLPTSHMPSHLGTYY
Summary of the method: as §1

ELF1 = ELF1 (Homo sapiens, UniProt P32519 1-619); details: protein: recombinant; tags: N-terminal GST; dsDNA, one strand shown
Summary of the method: as §1

EHF = molecular target: T5, EHF (Homo sapiens, UniProt Q9NZC4 1-300); details: protein: recombinant; tags: N-terminal GST; dsDNA, one strand shown
T5 sequence: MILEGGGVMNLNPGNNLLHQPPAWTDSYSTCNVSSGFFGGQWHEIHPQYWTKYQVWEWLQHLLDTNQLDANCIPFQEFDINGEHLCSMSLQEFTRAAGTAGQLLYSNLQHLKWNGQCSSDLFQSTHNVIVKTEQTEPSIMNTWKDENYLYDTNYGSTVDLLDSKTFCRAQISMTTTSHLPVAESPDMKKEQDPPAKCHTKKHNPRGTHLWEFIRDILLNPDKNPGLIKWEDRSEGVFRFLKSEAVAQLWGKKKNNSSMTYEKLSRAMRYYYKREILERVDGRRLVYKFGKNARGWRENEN
Summary of the method: as §1

SPI1 = SPI1 (Homo sapiens, UniProt P17947 1-270); details: protein: recombinant; tags: N-terminal GST; dsDNA, one strand shown
Summary of the method: as §1

SPIB = SPIB (Homo sapiens, UniProt Q01892 1-262); details: protein: recombinant; tags: N-terminal GST; dsDNA, one strand shown
Summary of the method: as §1

ELK3 = molecular target: T6, ELK3 (Homo sapiens, UniProt P41970 1-407); details: protein: recombinant; tags: N-terminal GST; dsDNA, one strand shown
T6 sequence: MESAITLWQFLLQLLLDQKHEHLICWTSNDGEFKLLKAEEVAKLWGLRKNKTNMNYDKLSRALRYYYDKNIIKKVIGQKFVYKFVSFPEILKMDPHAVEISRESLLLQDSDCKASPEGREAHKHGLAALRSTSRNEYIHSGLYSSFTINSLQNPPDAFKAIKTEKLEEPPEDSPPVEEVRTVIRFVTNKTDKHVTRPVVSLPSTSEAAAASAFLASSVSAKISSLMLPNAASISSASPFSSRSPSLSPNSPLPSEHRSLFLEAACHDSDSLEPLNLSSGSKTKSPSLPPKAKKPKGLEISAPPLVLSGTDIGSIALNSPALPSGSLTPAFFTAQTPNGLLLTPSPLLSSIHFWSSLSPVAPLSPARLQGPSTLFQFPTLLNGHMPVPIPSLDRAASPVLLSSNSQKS
Summary of the method: as §1

FEV = molecular target: T7, FEV (Homo sapiens, UniProt Q99581 1-238); details: protein: recombinant; tags: N-terminal GST; dsDNA, one strand shown
T7 sequence: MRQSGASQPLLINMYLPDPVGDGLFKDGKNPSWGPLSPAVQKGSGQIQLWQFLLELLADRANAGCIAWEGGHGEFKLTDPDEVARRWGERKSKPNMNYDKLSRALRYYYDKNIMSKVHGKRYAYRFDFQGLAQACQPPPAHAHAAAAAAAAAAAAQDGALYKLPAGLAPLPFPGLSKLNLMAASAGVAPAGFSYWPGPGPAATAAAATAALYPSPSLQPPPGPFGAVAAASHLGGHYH
Summary of the method: as §1

ETV5 = ETV5 (Homo sapiens, UniProt P41161 1-510); details: protein: recombinant; tags: N-terminal GST; dsDNA, one strand shown
Summary of the method: as §1

HSF1 = HSF1 (Homo sapiens, UniProt Q00613 1-529); details: protein: recombinant; tags: N-terminal GST; chain copies: 3; dsDNA, one strand shown
Summary of the method: as §1

SPIC = molecular target: T8, SPIC (Homo sapiens, UniProt Q8N5J4 1-248); details: protein: recombinant; tags: N-terminal GST; dsDNA, one strand shown
T8 sequence: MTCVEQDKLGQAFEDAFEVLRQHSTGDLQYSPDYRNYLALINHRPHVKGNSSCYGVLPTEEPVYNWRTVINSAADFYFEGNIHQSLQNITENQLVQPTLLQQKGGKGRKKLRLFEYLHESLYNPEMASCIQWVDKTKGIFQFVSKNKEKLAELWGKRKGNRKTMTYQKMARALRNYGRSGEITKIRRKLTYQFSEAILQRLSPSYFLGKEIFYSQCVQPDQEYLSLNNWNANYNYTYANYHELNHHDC
Summary of the method: as §1

ELF4 = ELF4 (Homo sapiens, UniProt Q99607 1-663); details: protein: recombinant; tags: N-terminal GST; dsDNA, one strand shown
Summary of the method: as §1

ELK4 = molecular target: T9, ELK4 (Homo sapiens, UniProt P28324-2 1-405); details: protein: recombinant; tags: N-terminal GST; dsDNA, one strand shown
T9 sequence: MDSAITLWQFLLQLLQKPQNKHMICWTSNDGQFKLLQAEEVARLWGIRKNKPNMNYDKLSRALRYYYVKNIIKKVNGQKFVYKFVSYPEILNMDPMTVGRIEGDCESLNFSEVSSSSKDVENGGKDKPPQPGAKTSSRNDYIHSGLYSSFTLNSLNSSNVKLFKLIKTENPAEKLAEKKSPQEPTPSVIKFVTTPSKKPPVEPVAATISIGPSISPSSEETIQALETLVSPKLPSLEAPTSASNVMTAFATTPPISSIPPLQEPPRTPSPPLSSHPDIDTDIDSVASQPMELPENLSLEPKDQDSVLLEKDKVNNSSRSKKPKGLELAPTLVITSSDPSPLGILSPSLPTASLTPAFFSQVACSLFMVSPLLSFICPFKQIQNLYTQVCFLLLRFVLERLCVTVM
Summary of the method: as §1

ETV2 = molecular target: T10, ETV2 (Homo sapiens, UniProt O00321 1-342); details: protein: recombinant; tags: N-terminal GST; dsDNA, one strand shown
T10 sequence: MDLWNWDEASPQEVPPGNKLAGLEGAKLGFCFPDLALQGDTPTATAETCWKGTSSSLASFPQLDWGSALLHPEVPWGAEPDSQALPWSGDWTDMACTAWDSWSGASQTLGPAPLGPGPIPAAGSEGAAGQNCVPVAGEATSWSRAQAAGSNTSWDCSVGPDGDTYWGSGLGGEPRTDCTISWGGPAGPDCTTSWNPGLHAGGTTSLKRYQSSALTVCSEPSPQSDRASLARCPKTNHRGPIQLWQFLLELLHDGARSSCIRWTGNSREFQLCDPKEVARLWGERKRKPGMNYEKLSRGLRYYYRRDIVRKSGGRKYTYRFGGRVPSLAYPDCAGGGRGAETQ
Summary of the method: as §1

CRX = CRX (Homo sapiens, UniProt O43186 1-299); details: protein: recombinant; tags: N-terminal GST; dsDNA, one strand shown
Summary of the method: as §1

ETV1 = ETV1 (Homo sapiens, UniProt P50549 1-477); details: protein: recombinant; tags: N-terminal GST; dsDNA, one strand shown
Summary of the method: as §1

Chain of ETV5 (P41161 whole entry): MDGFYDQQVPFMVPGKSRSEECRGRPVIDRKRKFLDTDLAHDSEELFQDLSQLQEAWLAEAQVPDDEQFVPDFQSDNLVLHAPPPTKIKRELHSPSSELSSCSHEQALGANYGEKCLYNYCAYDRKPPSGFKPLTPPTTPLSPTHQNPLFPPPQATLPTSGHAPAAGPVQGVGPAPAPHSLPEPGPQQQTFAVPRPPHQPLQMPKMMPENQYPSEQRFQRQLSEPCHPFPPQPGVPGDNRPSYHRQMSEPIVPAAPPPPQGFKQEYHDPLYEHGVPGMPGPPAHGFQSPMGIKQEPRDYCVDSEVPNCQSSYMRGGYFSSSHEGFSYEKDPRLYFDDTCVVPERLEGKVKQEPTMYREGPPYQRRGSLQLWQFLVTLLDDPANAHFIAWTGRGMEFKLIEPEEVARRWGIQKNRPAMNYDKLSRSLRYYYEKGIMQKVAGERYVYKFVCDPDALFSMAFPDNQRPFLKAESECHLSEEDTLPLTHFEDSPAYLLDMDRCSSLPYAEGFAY
Chain of ELF4 (Q99607 whole entry): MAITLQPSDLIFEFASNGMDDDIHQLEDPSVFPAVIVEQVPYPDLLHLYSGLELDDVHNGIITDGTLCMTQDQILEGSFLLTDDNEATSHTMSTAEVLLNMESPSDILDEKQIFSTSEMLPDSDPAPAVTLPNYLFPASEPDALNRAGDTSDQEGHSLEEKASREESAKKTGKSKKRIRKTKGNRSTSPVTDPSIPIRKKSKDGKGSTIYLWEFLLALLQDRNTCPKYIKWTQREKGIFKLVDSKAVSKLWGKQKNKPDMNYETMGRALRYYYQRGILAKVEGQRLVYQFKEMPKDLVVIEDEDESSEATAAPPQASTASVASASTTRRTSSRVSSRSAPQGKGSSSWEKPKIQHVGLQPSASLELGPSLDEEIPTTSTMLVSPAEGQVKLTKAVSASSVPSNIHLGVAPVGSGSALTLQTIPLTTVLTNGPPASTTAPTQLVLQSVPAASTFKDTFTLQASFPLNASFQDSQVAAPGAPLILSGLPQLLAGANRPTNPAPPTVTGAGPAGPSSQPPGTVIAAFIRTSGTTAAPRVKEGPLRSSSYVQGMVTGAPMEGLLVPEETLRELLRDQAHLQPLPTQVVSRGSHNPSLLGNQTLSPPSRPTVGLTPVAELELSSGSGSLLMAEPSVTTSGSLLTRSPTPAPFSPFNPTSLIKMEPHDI
Chain of HSF1 (Q00613 whole entry): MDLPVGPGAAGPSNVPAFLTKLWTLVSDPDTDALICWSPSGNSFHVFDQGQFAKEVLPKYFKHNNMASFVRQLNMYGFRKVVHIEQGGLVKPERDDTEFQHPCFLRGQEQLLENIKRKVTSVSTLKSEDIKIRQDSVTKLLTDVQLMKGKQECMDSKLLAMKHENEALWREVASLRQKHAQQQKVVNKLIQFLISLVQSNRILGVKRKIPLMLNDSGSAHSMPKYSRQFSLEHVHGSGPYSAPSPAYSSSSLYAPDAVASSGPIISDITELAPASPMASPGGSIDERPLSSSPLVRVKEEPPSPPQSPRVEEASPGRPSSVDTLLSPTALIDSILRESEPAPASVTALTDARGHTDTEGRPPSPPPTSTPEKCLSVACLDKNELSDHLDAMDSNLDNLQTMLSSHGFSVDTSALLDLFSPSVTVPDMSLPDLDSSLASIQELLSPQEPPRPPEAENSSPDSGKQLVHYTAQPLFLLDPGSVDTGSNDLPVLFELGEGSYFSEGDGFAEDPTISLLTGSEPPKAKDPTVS
Chain of SPIB (Q01892 whole entry): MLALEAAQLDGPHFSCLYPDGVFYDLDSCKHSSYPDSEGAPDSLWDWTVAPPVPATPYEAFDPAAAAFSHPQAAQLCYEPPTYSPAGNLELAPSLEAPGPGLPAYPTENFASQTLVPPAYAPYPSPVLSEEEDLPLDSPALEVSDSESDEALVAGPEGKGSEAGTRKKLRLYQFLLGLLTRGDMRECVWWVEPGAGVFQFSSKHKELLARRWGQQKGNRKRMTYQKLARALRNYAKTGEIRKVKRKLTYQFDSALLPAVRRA
Chain of ELF1 (P32519 whole entry): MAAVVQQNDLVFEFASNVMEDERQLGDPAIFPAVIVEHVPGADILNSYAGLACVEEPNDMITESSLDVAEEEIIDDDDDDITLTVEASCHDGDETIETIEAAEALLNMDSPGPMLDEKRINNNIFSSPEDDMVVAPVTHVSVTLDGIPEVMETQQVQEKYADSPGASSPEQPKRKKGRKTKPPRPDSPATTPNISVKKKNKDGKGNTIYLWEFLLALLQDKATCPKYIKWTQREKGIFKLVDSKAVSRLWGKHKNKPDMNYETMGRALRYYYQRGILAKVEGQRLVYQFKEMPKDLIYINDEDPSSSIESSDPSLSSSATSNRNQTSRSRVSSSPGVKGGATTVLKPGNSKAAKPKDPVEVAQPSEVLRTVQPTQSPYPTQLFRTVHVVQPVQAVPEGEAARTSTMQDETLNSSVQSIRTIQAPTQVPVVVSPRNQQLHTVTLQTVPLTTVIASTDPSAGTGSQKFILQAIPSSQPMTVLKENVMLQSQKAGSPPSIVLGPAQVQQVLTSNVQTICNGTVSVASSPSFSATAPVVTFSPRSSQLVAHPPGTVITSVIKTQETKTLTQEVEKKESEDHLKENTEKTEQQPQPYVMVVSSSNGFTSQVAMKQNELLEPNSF
Chain of CRX (O43186 whole entry): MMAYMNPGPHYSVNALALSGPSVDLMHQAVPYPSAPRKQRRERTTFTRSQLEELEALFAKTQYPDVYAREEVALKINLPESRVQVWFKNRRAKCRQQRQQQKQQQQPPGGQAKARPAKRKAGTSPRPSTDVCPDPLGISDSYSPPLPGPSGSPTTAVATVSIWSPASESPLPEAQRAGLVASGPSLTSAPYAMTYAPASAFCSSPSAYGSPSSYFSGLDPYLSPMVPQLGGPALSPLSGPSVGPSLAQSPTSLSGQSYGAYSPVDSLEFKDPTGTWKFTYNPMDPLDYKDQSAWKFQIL
Chain of ETV1 (P50549 whole entry): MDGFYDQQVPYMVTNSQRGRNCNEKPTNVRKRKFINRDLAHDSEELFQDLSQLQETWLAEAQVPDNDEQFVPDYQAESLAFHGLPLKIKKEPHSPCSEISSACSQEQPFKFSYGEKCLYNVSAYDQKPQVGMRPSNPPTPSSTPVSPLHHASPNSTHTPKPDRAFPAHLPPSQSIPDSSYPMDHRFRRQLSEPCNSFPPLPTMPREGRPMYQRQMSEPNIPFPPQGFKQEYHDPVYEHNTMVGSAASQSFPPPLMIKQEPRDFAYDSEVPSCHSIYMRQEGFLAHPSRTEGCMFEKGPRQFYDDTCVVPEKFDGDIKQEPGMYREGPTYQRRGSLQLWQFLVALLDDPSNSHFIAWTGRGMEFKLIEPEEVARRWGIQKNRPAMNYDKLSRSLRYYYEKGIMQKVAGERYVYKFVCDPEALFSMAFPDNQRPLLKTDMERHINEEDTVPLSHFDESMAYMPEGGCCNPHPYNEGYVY

Sequence	binding signal (FLI1)	binding signal (ELK1)	binding signal (GABPA)	binding signal (ERG)	binding signal (ELF1)	binding signal (EHF)	binding signal (SPI1)	binding signal (SPIB)	binding signal (ELK3)	binding signal (FEV)	binding signal (ETV5)	binding signal (HSF1)	binding signal (SPIC)	binding signal (ELF4)	binding signal (ELK4)	binding signal (ETV2)	binding signal (CRX)	binding signal (ETV1)
AGCCTA	1.06 fold enrichment (6-mer frequency, TF over GST control)	1.05 fold enrichment (6-mer frequency, TF over GST control)	1.12 fold enrichment (6-mer frequency, TF over GST control)	1.08 fold enrichment (6-mer frequency, TF over GST control)	1.1 fold enrichment (6-mer frequency, TF over GST control)	1.04 fold enrichment (6-mer frequency, TF over GST control)	1.02 fold enrichment (6-mer frequency, TF over GST control)	1.02 fold enrichment (6-mer frequency, TF over GST control)	1.12 fold enrichment (6-mer frequency, TF over GST control)	1.01 fold enrichment (6-mer frequency, TF over GST control)	1.09 fold enrichment (6-mer frequency, TF over GST control)	1.21 fold enrichment (6-mer frequency, TF over GST control)	1.13 fold enrichment (6-mer frequency, TF over GST control)	1.09 fold enrichment (6-mer frequency, TF over GST control)	1.17 fold enrichment (6-mer frequency, TF over GST control)	1.12 fold enrichment (6-mer frequency, TF over GST control)	1.52 fold enrichment (6-mer frequency, TF over GST control)	1.12 fold enrichment (6-mer frequency, TF over GST control)
TCGATA	1.17 fold enrichment (6-mer frequency, TF over GST control)	1.03 fold enrichment (6-mer frequency, TF over GST control)	1.08 fold enrichment (6-mer frequency, TF over GST control)	1.1 fold enrichment (6-mer frequency, TF over GST control)	1.11 fold enrichment (6-mer frequency, TF over GST control)	1.12 fold enrichment (6-mer frequency, TF over GST control)	1.12 fold enrichment (6-mer frequency, TF over GST control)	1.03 fold enrichment (6-mer frequency, TF over GST control)	1.06 fold enrichment (6-mer frequency, TF over GST control)	1.05 fold enrichment (6-mer frequency, TF over GST control)	1.07 fold enrichment (6-mer frequency, TF over GST control)	1.35 fold enrichment (6-mer frequency, TF over GST control)	1.28 fold enrichment (6-mer frequency, TF over GST control)	1.15 fold enrichment (6-mer frequency, TF over GST control)	1.16 fold enrichment (6-mer frequency, TF over GST control)	1.16 fold enrichment (6-mer frequency, TF over GST control)	1.24 fold enrichment (6-mer frequency, TF over GST control)	1.03 fold enrichment (6-mer frequency, TF over GST control)
